# An excerpt weighted towards active compounds, which were near 3.4% of everything screened.
# HIV Env fusion – inhibitors of HIV-1 Env-driven cell-cell fusion, primary screen, HeLa-JRFL effector, CEM21 target cells, luciferase; hit rate 1.1% among 360,000; inhibition, % at 12.3 µM;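 active means mean replicate inhibition score of at least 50 and every replicate individually at or above 50; inconclusive means only one of the two criteria met; inactive means mean below 50 and not all replicates reaching 50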;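 further: 0% = plate neutral controls and 100% = maraviroc near 300 nM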
# esBAF inh – Bmi1 luciferase reporter increase in mESCs, primary screen, esBAF inhibitor project, mouse ES cells, Bmi1 luciferase knock-in, single point | 24 h; 100% = twice the neutral-well signal | reporter increase, % at 12.5 µM | hit rate 2% among 350,000 | AID 602393, 2012; in the data active means activation above about 40%; inconclusive means no clear call, values can overlap the other calls;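 further: 0% = median of the plate's neutral control wells and 100% = double that signal; a rise in the Bmi1 reporter signal indicates esBAF inhibition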
# Wnt act – Wnt/beta-catenin pathway activators, primary screen, cell-based, plate reader, single point | Wnt/beta-catenin reporter cell assay, activator | activation, % at 9.35 µM | hit rate 1.2% among 300,000 | AID 743398, 2014; in the data active means activation above about 30%, passing the limit was not always enough; inconclusive means no clear call, values can overlap the other calls;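 further: 0% = neutral control wells and 100% = positive control wells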
# miR122 inh – miR-122 Renilla sensor signal increase in Huh7, primary screen, miR-122 inhibitor project, cell-based, single point, plate reader | Huh7 miR-122 Renilla luciferase sensor, 48 h; neutral wells = 0, positive control = 100 | activation (reporter increase), % at 12.5 µM | hit rate 0.3% among 340,000;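 active means mean replicate activation score at least 90 and every replicate individually at or above 90; inconclusive means only one of the two criteria met; inactive means neither criterion met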;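 further: higher luciferase means less miR-122 activity so hits act as miR-122 inhibitors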
# MITF TRPM1 HTS – activators of MITF-driven TRPM1 promoter reporter, primary screen, cell-based, SK-MEL-5, luciferase, single point; activation, % at 12.5 µM; AID 588334, 2011; hit rate 0.75% among 300,000; SK-MEL-5 TRPM1-promoter luciferase, 24 h; % of positive control, neutral wells = 0;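 active means mean activation of at least 80% with every replicate also reaching 80%; inconclusive means mean reaches 80% but some replicate falls short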;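 further: 0% = neutral control wells and 100% = parthenolide positive control wells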
# * marks the source's active call; other numbers are inactive results; i = inactive; ? = inconclusive; / = not tested or not shown; [ ] = another dose, or the depositor's remark.
SMILES,HIV Env fusion,esBAF inh,Wnt act,miR122 inh,MITF TRPM1 HTS
C/C(N)=C(/C#N)C(=O)CSc1nc2ccccc2c(=O)n1Cc1ccc(F)cc1,67*,-9,1,6,4
C[C@H](NC(=O)c1ncn2c1C(=O)NC[C@H]2C)c1ccccc1,-25,3,0,6,/
Cc1ccccc1OCC(=O)OCC(=O)Nc1ccc2c(c1)OCO2,/,-4,1,/,-3
CC1CC(C)CN(C(=O)c2cc3ccccc3o2)C1 (configuration not stated),/,58*,5,/,44
CO[C@H]1CN(C)C(=O)c2cc(NC(=O)C3CC3)ccc2OC[C@H](C)N(Cc2ccccc2)C[C@@H]1C,/,3,/,2[16.7 µM],/
CC(C)NC(=O)N1CCCN(c2nc3ccc(Cl)cc3s2)CC1,21,35,31*,-3,19
C[C@H](CO)N1C[C@H](C)[C@H](CN(C)C(=O)Cc2ccccc2)OCCCC[C@H](C)Oc2ccc(NC(=O)CCC(F)(F)F)cc2C1=O,-10[16.7 µM],15,/,3[16.7 µM],/
CCCCC(O)(CCCC)C(=O)NN(C(=O)OC)c1ccccc1,/,/,0,144*,3
C[C@H](CO)N1C[C@H](C)[C@@H](CN(C)CC2CCCCC2)Oc2ccc(NS(=O)(=O)c3ccc(F)cc3)cc2CC1=O,/,2,/,-10[16.7 µM],/
N#Cc1c(/N=C/c2cc(Br)cs2)sc2c1CCC2,-15,78*,/,3,57
CCCn1cc(SCC(=O)Nc2nnc(C)s2)c2ccccc21,4,1,1,/,-5
CN(C)/C=N/c1nc(-c2ccc3ccccc3c2)cs1,-135,60,41*,-1,125*
COc1cccc(NC(=O)Nc2ccc3c(c2)OCO3)c1,-24,61*,40*,8,67
CC(C)NC(=O)Nc1ccc2c(c1)CC(=O)N([C@H](C)CO)C[C@@H](C)[C@@H](CN(C)S(=O)(=O)c1ccccc1)O2,-1[16.7 µM],-4,/,7[16.7 µM],/
Cc1ccc(S(=O)(=O)N(C)C[C@H]2OCCCC[C@H](C)Oc3ccc(NC(=O)NC(C)C)cc3C(=O)N([C@H](C)CO)C[C@@H]2C)cc1,-18[16.7 µM],-6,/,7[16.7 µM],/
COc1ccc(CNC(=O)Cn2cccc2C(=O)c2ccccc2C)cc1,-19,47*,12,0,67
Cc1ccc(S(=O)(=O)N(C)C[C@H]2Oc3ccc(NC(=O)C4CCCCC4)cc3CC(=O)N([C@@H](C)CO)C[C@H]2C)cc1,-7[16.7 µM],11,/,-8[16.7 µM],/
CC(C)(C)n1cnc2cc(NCc3ccc(Br)cc3)ccc21,-48,51,?,18,75
Cc1cccc(NC(=O)COc2ccc(Br)cc2/C=N/O)c1,-35,/,15,/,122*
O=C(Cc1ccncc1)NCC[C@@H]1CC[C@@H](NC(=O)C2CCCC2)[C@@H](CO)O1,6[16.7 µM],-3,/,15[16.7 µM],/
O=C(c1ccccc1)c1cc[n+]([O-])cc1,-111,0,-3,-3,/
O=C(/C=C/c1ccc2c(c1)OCO2)Nc1nncs1,-19,/,61*,-1,/
CN(C)CC(=O)N[C@@H]1CC[C@@H](CCNS(=O)(=O)c2ccccc2)O[C@H]1CO,i,1,/,/,/
COCCNC(=O)C[C@H]1CC[C@H]2[C@@H](COc3ccc(NC(=O)CC(F)(F)F)cc3C(=O)N2C)O1,/,0,/,36[16.7 µM],/
CCCC(C)NS(=O)(=O)c1ccc(OC)c(C)c1 (configuration not stated),-45,-1,/,153*,/
SMILES,HIV Env fusion,esBAF inh,Wnt act,miR122 inh,MITF TRPM1 HTS
COCC(=O)N(C)C[C@H]1Oc2cc(-c3ccccc3F)ccc2S(=O)(=O)N([C@@H](C)CO)C[C@@H]1C,-21[16.7 µM],3,/,-41[16.7 µM],/
COc1ccc(S(=O)(=O)Nc2ccc3c(c2)CC(=O)N([C@H](C)CO)C[C@H](C)[C@@H](CN(C)C(=O)Nc2ccccc2)O3)cc1,6[16.7 µM],0,/,-3[16.7 µM],/
CC(=O)Nc1cccc(-n2nnc(SCC(=O)c3ccccc3)n2)c1,-27,36,60*,6,/
Cc1cc(C)c(C(CC(=O)c2cccs2)C(C#N)C#N)c(C)c1 (configuration not stated),17,/,49*,/,44
C[C@@H]1CCCCO[C@H](CN(C)S(=O)(=O)c2ccc(F)cc2)[C@@H](C)CN([C@@H](C)CO)C(=O)c2cc(NC(=O)Nc3ccc(C(F)(F)F)cc3)ccc2O1,38[16.7 µM],0,/,13[16.7 µM],/
O=C(CCCC(=O)c1ccc(F)cc1)c1ccc(F)cc1,-37,55*,37*,2,131*
COc1ccc(NC(=O)C2=CC(c3cccs3)=NS(=O)(=O)N2C)cc1,89*,16,-3,0,-1
COc1ccc(N(C(=O)Cn2cnc3ccccc32)C(C(=O)NC2CCCCC2)c2ccccc2)cc1 (configuration not stated),-31,-3,56*,-17,4
O=C(CSc1nnc2ccccn12)c1ccc(Cl)cc1,-29,22,36*,-11,38
C/C=C/c1ccc(OCCOc2cc(C=O)ccc2OC)c(OC)c1,/,/,13,/,55
Cc1c(C(=S)Nc2ccccc2)cnn1-c1ccc([N+](=O)[O-])cc1,-22,/,/,1,14
Cc1c(-c2nc(-c3ccncc3)no2)cccc1[N+](=O)[O-],19,/,0,/,12
C[C@@H]1CN([C@H](C)CO)C(=O)c2cc(NC(=O)Nc3ccc4c(c3)OCO4)ccc2O[C@@H](C)CCCCO[C@@H]1CN(C)S(=O)(=O)c1cn(C)cn1,16[16.7 µM],68*,/,11[16.7 µM],/
O=S(=O)(Nc1ccccc1)c1ccc(-c2cnc(C3CC3)o2)cc1,9,-1,-1,159*,-27
Cc1noc(C)c1-c1ccc(C(=O)Nc2ccccc2)c2occc12,-105,57*,-1,-9,/
COc1ccc(C(O)(CCC(C)C)C(CN2CCOCC2)c2ccc(Cl)cc2)cc1 (configuration not stated),?,-19,-2,-6,-10
CN(C(=O)c1ccco1)c1nc(-c2ccccc2)cs1,-170,44*,19,-3,130*
Cc1ccc(C(=O)O/N=C(\N)Cc2cccs2)c(Cl)c1,/,/,/,/,117*
CC(=O)C[C@H]1c2cc(C(F)(F)F)ccc2S(=O)(=O)N1c1ccccc1,-1,-4,2,99*,7
O=C(COc1ccc(S(=O)(=O)NC2CCCCC2)cc1)Nc1ccc2c(c1)OCCO2,7,-5,0,101*,-14
COc1ccccc1C(O)P(=O)(OC1CCCCC1)OC1CCCCC1 (configuration not stated),-1,-2,0,/,/
O=C(NC1CCCC1)c1n[nH]c2ccccc12,-30,53*,8,22,66
CO[C@@H]1CN(C)C(=O)c2cc(NC(=O)c3cnccn3)ccc2OC[C@@H](C)N(CCC(F)(F)F)C[C@H]1C,/,-2,/,4[16.7 µM],/
